The values below come from PubChem BioAssay (NCI).

What all share (assay): NCI-60 one-dose screen, 48 h (100 = growth as untreated, 0 = no growth, -100 = all killed)
The subject of one assay is SK-MEL-2 melanoma. As to conditions: 10 µM unless noted.
The test system of the next assay is EKVX NSCLC. As to conditions: 10 µM unless noted.
The subject of a further assay is SN12C renal. As to conditions: 10 µM unless noted.
The next assay concerns TK-10 renal. As to conditions: 10 µM unless noted.
The subject of another assay is ACHN renal. As to conditions: 10 µM unless noted.
A further assay deals with A498 renal. As to conditions: 10 µM unless noted.
A further assay relates to CCRF-CEM leukemia. As to conditions: 10 µM unless noted.
The subject of the next assay is MOLT-4 leukemia. As to conditions: 10 µM unless noted.
Another assay relates to SR leukemia. As to conditions: 10 µM unless noted.
The next assay relates to RPMI-8226 leukemia. As to conditions: 10 µM unless noted.
The subject of the next assay is OVCAR-8 ovarian. As to conditions: 10 µM unless noted.
Another assay deals with OVCAR-5 ovarian. As to conditions: 10 µM unless noted.
Another assay has as its system OVCAR-4 ovarian. As to conditions: 10 µM unless noted.
For the next assay, the system named is SK-OV-3 ovarian. As to conditions: 10 µM unless noted.
The test system of another assay is IGROV1 ovarian. As to conditions: 10 µM unless noted.
The test system of the next assay is OVCAR-3 ovarian. As to conditions: 10 µM unless noted.
The next assay has as its system HS 578T breast. As to conditions: 10 µM unless noted.
For the next assay, the system named is NCI/ADR-RES ovarian. As to conditions: 10 µM unless noted.
For a further assay, the system named is UO-31 renal. As to conditions: 10 µM unless noted.
Another assay relates to CAKI-1 renal. As to conditions: 10 µM.

Each structure is given as a SMILES string. About 83,000 compounds went through this panel and 20% of them were active in at least one assay; those are over-represented in the sample as a whole.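 96-well plates, one dose, 48 hours. Percent growth reported; active if below 10.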 Values without a mark were called inactive. Activity calls are given as the source filed them.

As to `O=C(Cn1c2ccccc2c2ccncc21)N/N=C\c1ccc2ccccc2c1`, the growth in the assay with SK-MEL-2 melanoma was 63.8%; in the assay with EKVX NSCLC, 55.8%; in the assay on SN12C renal, 19.9%; in the assay on TK-10 renal, 55.1%; with ACHN renal, 4.98% (active); with A498 renal, 85.1%. In addition, the growth in the assay on CCRF-CEM leukemia is 50.4%; in the assay with MOLT-4 leukemia, 41.7%; in the assay with SR leukemia, 33.5%; with RPMI-8226 leukemia, -1.73% (active); with OVCAR-8 ovarian it was 14.2%; with OVCAR-5 ovarian, 75.2%. Besides, the growth is -11% (active) with OVCAR-4 ovarian; 36% in the assay with SK-OV-3 ovarian; 43.1% with IGROV1 ovarian; -37.1% (active) in the assay on OVCAR-3 ovarian; 38.2% in the assay on HS 578T breast; 27.2% in the assay with NCI/ADR-RES ovarian.

On to `Nc1ncnc2c1c(-c1ccc(Oc3ccccc3)cc1)nn2C[C@H]1SSC[C@H]1O`, for which the growth is -75.1% (active) with SK-MEL-2 melanoma; 6.97% (active) in the assay with EKVX NSCLC; 20.7% with SN12C renal; -3.37% (active) in the assay with UO-31 renal; 10.3% with ACHN renal; 18.9% with A498 renal. Besides, the growth was 11.1% in the assay with CCRF-CEM leukemia; -2.47% (active) with MOLT-4 leukemia; -40% (active) in the assay with SR leukemia; 42.8% in the assay with RPMI-8226 leukemia; 20.5% in the assay with OVCAR-8 ovarian; 64.1% in the assay with OVCAR-5 ovarian. The growth in the assay with OVCAR-4 ovarian was 25.6%; in the assay with SK-OV-3 ovarian it was -20.8% (active); with IGROV1 ovarian, -26.5% (active); in the assay with OVCAR-3 ovarian, -9.53% (active); in the assay on HS 578T breast it was 21.6%; in the assay on NCI/ADR-RES ovarian, 22.4%.

As for `Cn1c(I)c(C#C[Si](C)(C)C)c(=O)[nH]c1=O`, the growth with SK-MEL-2 melanoma is 60.7%; in the assay on EKVX NSCLC, 86.5%; with SN12C renal, 32.8%; in the assay with TK-10 renal, 82.3%; in the assay with ACHN renal it was -28.4% (active); in the assay with CAKI-1 renal it was -79% (active). Further, the growth in the assay with A498 renal was 130%; with CCRF-CEM leukemia, -61.6% (active); with MOLT-4 leukemia it was -59.7% (active); in the assay on RPMI-8226 leukemia, 46.5%; in the assay with OVCAR-8 ovarian it was -11.7% (active); with OVCAR-5 ovarian it was 77.7%. Further, the figures for the growth in the assay on OVCAR-4 ovarian, with SK-OV-3 ovarian and in the assay with HS 578T breast were -65% (active), 110% and 10.6%, respectively.

Take `O=C(/C=C/c1ccco1)c1cccc(Nc2nc(Nc3ccccc3)nc(Nc3ccccc3)n2)c1`: the growth in the assay on SK-MEL-2 melanoma was 83.9%; in the assay with EKVX NSCLC it was 77.8%; in the assay with SN12C renal, 98.6%; in the assay on TK-10 renal it was 141%; in the assay with ACHN renal, 95.5%; with CAKI-1 renal it was 92.8%. For the same molecule, the growth was -34.7% (active) in the assay on A498 renal; 56.4% with CCRF-CEM leukemia; 61.7% in the assay on MOLT-4 leukemia; 38.8% in the assay on RPMI-8226 leukemia; 49.5% in the assay on OVCAR-8 ovarian; 83.6% in the assay on OVCAR-5 ovarian. Besides, the growth with OVCAR-4 ovarian was 62.1%; in the assay on SK-OV-3 ovarian, 90.5%; in the assay on OVCAR-3 ovarian, 61.8%; in the assay with HS 578T breast it was 92%; with NCI/ADR-RES ovarian, 75.5%.

Consider `CC(C)[C@@H]1NC(=O)[C@]2(C)CSC(=N2)c2ccnc(c2)CNC(=O)C[C@@H](/C=C/CCS)OC1=O`, for which the growth is -28.2% (active) with SK-MEL-2 melanoma; 31.4% with EKVX NSCLC; 27.8% in the assay with SN12C renal; 12% with UO-31 renal; 6.6% (active) in the assay with ACHN renal; -77% (active) in the assay on A498 renal. Besides, the growth in the assay with CCRF-CEM leukemia was 16%; in the assay with MOLT-4 leukemia, 8.13% (active); with SR leukemia, 7.26% (active); in the assay with RPMI-8226 leukemia, -18.5% (active); in the assay on OVCAR-8 ovarian, -3.79% (active); in the assay with OVCAR-5 ovarian, 18.2%. In addition, the growth in the assay with OVCAR-4 ovarian was 27.3%; with SK-OV-3 ovarian, -7.53% (active); in the assay with IGROV1 ovarian it was 0.54% (active); in the assay on OVCAR-3 ovarian, -6.18% (active); in the assay on HS 578T breast, 9.92% (active); with NCI/ADR-RES ovarian, 29.8%.

Take `Nc1ncnc2c1c(-c1ccc(Oc3ccccc3)cc1)nn2C[C@@H]1SSC[C@H]1O`: the growth was -14.4% (active) in the assay on SK-MEL-2 melanoma; 33.2% in the assay with EKVX NSCLC; 23.3% in the assay on SN12C renal; 0.587% (active) in the assay on UO-31 renal; 11.6% in the assay on ACHN renal; -5.51% (active) with A498 renal. Further, the growth is 32.9% in the assay with CCRF-CEM leukemia; 0.449% (active) in the assay with MOLT-4 leukemia; 4.41% (active) in the assay with SR leukemia; 50.9% in the assay on RPMI-8226 leukemia; 33.3% in the assay with OVCAR-8 ovarian; 80.8% with OVCAR-5 ovarian. Besides, the growth is 50.2% in the assay with OVCAR-4 ovarian; -8.06% (active) with SK-OV-3 ovarian; -10.3% (active) in the assay on IGROV1 ovarian; 18.3% with OVCAR-3 ovarian; 16.9% with HS 578T breast; 48.3% in the assay on NCI/ADR-RES ovarian.

Regarding `CCCCN(CCCC)c1ccc(C(=N)c2ccc(N(C)C)cc2)cc1`, the growth was -69.6% (active) with SK-MEL-2 melanoma; -11.9% (active) in the assay on EKVX NSCLC; -30% (active) in the assay on SN12C renal; -5.56% (active) in the assay on TK-10 renal; -2.72% (active) in the assay on ACHN renal; -28.9% (active) in the assay on CAKI-1 renal. Besides, the growth in the assay with A498 renal was 9.81% (active); in the assay on CCRF-CEM leukemia, 1.04% (active); with MOLT-4 leukemia, 1.79% (active); in the assay on SR leukemia, -44.4% (active); in the assay on RPMI-8226 leukemia, -43.3% (active); with OVCAR-8 ovarian, -15.4% (active). Further, the growth is -2.12% (active) in the assay with OVCAR-5 ovarian; 7.13% (active) in the assay on OVCAR-4 ovarian; -7.53% (active) in the assay on SK-OV-3 ovarian; -68.9% (active) in the assay with HS 578T breast; -47.4% (active) in the assay with NCI/ADR-RES ovarian.

With `O=c1nc(N2CCOCC2)oc2c(-c3cccc4ccccc34)cccc12`, the growth in the assay with SK-MEL-2 melanoma was 100%; with EKVX NSCLC, 81.1%; in the assay with SN12C renal, 82.3%; in the assay with UO-31 renal, 53.4%; in the assay on ACHN renal, 81.6%; with A498 renal, 8.01% (active). Moreover, the growth in the assay on CCRF-CEM leukemia is 91.5%; in the assay on MOLT-4 leukemia, 93.1%; in the assay on SR leukemia, 72.9%; with RPMI-8226 leukemia it was 96.1%; with OVCAR-8 ovarian, 85.2%; in the assay on OVCAR-5 ovarian, 89.2%. Also, the growth in the assay on OVCAR-4 ovarian is 97.1%; in the assay on SK-OV-3 ovarian, 90%; in the assay on IGROV1 ovarian, 75.4%; in the assay on OVCAR-3 ovarian it was 85.8%; in the assay with HS 578T breast it was 83.8%; with NCI/ADR-RES ovarian, 83.7%.

On to `COc1ccc2c(c1)C(=O)/C(=C/c1ccc(OCC(=O)c3ccc(Cl)cc3)cc1)O2`, for which the growth is 87% in the assay with SK-MEL-2 melanoma; 82% in the assay on EKVX NSCLC; 92.2% with SN12C renal; 132% in the assay with TK-10 renal; 98.8% in the assay with ACHN renal; -53.4% (active) in the assay with CAKI-1 renal. Besides, the growth was 148% with A498 renal; 29% in the assay with CCRF-CEM leukemia; 20% in the assay with MOLT-4 leukemia; 58.9% with RPMI-8226 leukemia; 84.9% in the assay on OVCAR-8 ovarian; 105% with OVCAR-5 ovarian. In addition, the growth in the assay with OVCAR-4 ovarian was 78.4%; with SK-OV-3 ovarian it was 98.8%; with OVCAR-3 ovarian, 83.7%; in the assay with HS 578T breast, 115%; with NCI/ADR-RES ovarian, 98.8%.
